This is part of a sample that, as a whole, favours compounds with a hit. Of some 79,000 tested, about 15% had one in any assay. Rule as the data show it: active = growth inhibition above about 70%; inactive = the rest.
What was measured:
[1] = NCI Yeast Anticancer Drug Screen. Data for the rad50 strain (AID 155);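 also: 0% = growth of vehicle-only cultures of the same strain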; settings: S. cerevisiae rad50 strain growth inhibition; at 50.0 µM; stronger effect = higher value
In short: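 Vehicle-treated cultures provide the reference for the growth inhibition reported for compound-exposed, repair-deficient yeast.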

[2] = NCI Yeast Anticancer Drug Screen. Data for the mec2-1 strain (AID 157); settings: S. cerevisiae mec2-1 strain, at 50.0 µM, stronger effect = higher value
In short: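 Using mec2-1 yeast: add compound, measure growth, express inhibition versus vehicle-treated cultures.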

[3] = NCI Yeast Anticancer Drug Screen. Data for the sgs1 mgt1 strain (AID 161);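 also: 0% = growth of cultures given vehicle only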; settings: S. cerevisiae sgs1 mgt1 strain, at 50.0 µM, stronger effect = higher value
In short: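 Yeast cells carrying a defined DNA-repair defect were exposed to test compounds. Growth inhibition was measured relative to vehicle-treated controls.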

[4] = NCI Yeast Anticancer Drug Screen. Data for the cln2 rad14 strain (AID 165);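 also: 0% = growth equal to vehicle treated cultures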; settings: S. cerevisiae cln2 rad14 strain, at 50.0 µM, stronger effect = higher value
In short: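 Yeast strain cln2 rad14, bearing defects in cell cycle control and DNA repair, serves as the test system; values reflect growth inhibition compared with vehicle.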

[5] = NCI Yeast Anticancer Drug Screen. Data for the bub3 strain (AID 167); settings: S. cerevisiae bub3 mutant strain, at 50.0 µM, stronger effect = higher value
In short: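 Mutant yeast screening strain plus compound; vehicle-treated cultures serve as the 0% inhibition reference.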

[6] = NCI Yeast Anticancer Drug Screen. Data for the mlh1 rad18 strain (AID 175); settings: S. cerevisiae mlh1 rad18 strain growth inhibition; at 50.0 µM; stronger effect = higher value
In short: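 Steps: expose repair-defective yeast to compound; measure growth; express inhibition against vehicle-treated controls.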

Measured: growth inhibition

O=C(Cc1ccccc1)N(C(=O)c1ccccc1)c1ccccc1
inactive: [1] 8.9% | [2] 14.5% | [3] 10.8% | [4] 9.1% | [5] 24.1% | [6] 15.7%

Cc1cn(C2CC(O)C(CO)O2)c(=O)nc1NC1CCCCCCCCCCC1 (stereo not given)
inactive: [1] 1.25% | [2] 5.7% | [3] 10.1% | [4] 12.9% | [5] -5.5% | [6] -6.4%

c1csc(C2=NCCC2)c1
inactive: [1] 0.35% | [2] -6.65% | [3] 6.35% | [4] 36.5% | [5] 31.6% | [6] 3.3%

N=c1ccc([N+](=O)[O-])cn1O
inactive: [1] 13.4% | [2] 11.7% | [3] -2% | [4] -41.5% | [5] -2.8% | [6] 1.95%

CCCCCCCC(=O)NC(O)C(Cl)(Cl)C(C)Cl (stereo not given)
inactive: [1] 31.1% | [2] -6.35% | [3] 3.35% | [4] -21.4% | [5] -1.55% | [6] 9.35%

O=C1CC2(CCCC2)C(=O)N1c1ccc(O)c(CN2CCCCC2)c1
inactive: [1] 7.6% | [2] -4.3% | [3] -19.6% | [4] 14.7% | [5] 6.35% | [6] 4.95%

CCOC(=O)NC(=O)c1cn(C2OC(COC(=O)CCCCCCCCC(=O)OCC3OC(n4cc(C(=O)NC(=O)OCC)c(=O)[nH]c4=O)C4OC(C)(C)OC34)C3OC(C)(C)OC32)c(=O)[nH]c1=O (stereo not given)
inactive: [1] -42.9% | [2] -39.5% | [3] -27.9% | [4] 10.9% | [5] -16.1% | [6] -24.9%

COc1cc(O)c2c(=O)c(O)c(-c3ccc(O)c(O)c3)oc2c1
inactive: [1] 3.15% | [2] -24.1% | [3] 13.7% | [4] 9.05% | [5] -11.8% | [6] -10.6%

COc1ccc(OC(=O)Nc2cccc(Cl)c2)cc1
inactive: [1] 8.4% | [2] 39.1% | [3] 29.8% | [4] -11.3% | [5] 31.4% | [6] 55.6%

O=C1C=CC2(CC=CCC2)CC1 (stereo not given)
inactive: [1] 5.25% | [2] -8.4% | [3] -1.6% | [4] -23.4% | [5] -11.8% | [6] 0.55%

C/C(N)=N/OCc1ccccc1
inactive: [1] 8.9% | [2] 6.95% | [3] 10.7% | [4] 4.7% | [5] 10.2% | [6] 7.7%

O=CNc1cc([N+](=O)[O-])ccc1OCc1ccccc1
inactive: [1] 13.6% | [2] 1.6% | [3] -0.75% | [4] 4.6% | [5] 12.2% | [6] -21.9%

COc1ccc(Cl)cc1/C=C\C=N\OCC(=O)O
inactive: [1] 5.2% | [2] 1.85% | [3] 1.05% | [4] -43.6% | [5] -5.85% | [6] 7.25%

OC1OC2COC(c3ccccc3)OC2C(O)C1O (stereo not given)
inactive: [1] 4% | [2] -14.5% | [3] 8.15% | [4] -3.35% | [5] -3.3% | [6] -20.9%

COC1=C(C(c2cc(OC)c(OC)c(OC)c2)c2cc3c(cc2OC)OCO3)C(=O)OC1 (stereo not given)
inactive: [1] -18.6% | [2] -5.9% | [3] -2.9% | [4] 6.25% | [5] 1.1% | [6] 13.4%

CCCCCc1c(C)[nH]n(C(N)=NCCSCc2nc[nH]c2C)c1=O
inactive: [1] 31.5% | [2] -0.8% | [3] 35% | [4] 22.4% | [5] -22.5% | [6] 25.2%

Cc1cc(N(C)c2ccccc2)nc(N(C)c2ccccc2)n1
inactive: [1] -24.4% | [2] -16.6% | [3] -6.05% | [4] -14.6% | [5] -23.3% | [6] -61.5%

CC1=CC(=O)C(C(O)(C(F)(F)F)C(F)(F)F)C(C)(C)C1 (stereo not given)
inactive: [1] -37.1% | [2] -38% | [3] -5.45% | [4] -23.8% | [5] -4.95% | [6] -6.9%

O=CN/C=C/c1ccccc1O
inactive: [1] -5% | [2] 1.8% | [3] 4.1% | [4] 6.95% | [5] 12.1% | [6] -4.6%

CC1=C(C(=O)OC2CC3CCC2(C)C3(C)C)C2Nc3ccccc3N(C)C2O1 (stereo not given)
inactive: [1] -4.75% | [2] -8.8% | [3] -3.65% | [4] -3.2% | [5] -8.4% | [6] 6.95%
